Compound activity as filed in PubChem BioAssay.
Most compounds without a hit are left out; they make up all but 18% or so of the library.
HepG2 viability = qHTS for Inhibitors of TGF-b: Cytotox Counterscreen; Potency, µM (series often up to 46.1 µM), for inactives: at the highest dose activity change, negative = cytotoxicity, usual class: cytotoxic; 410,000 compounds, 0.76% hits; HepG2 CAGA-GFP viability, ATP luminescence, 18 h; also: potency is read from the fitted curve at half-maximal effect
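HepG2 CAGA-GFP cells (1000/well, DMEM with 1% FBS) received compound, then TGF-beta at 500 pg/mL final, and were incubated 18 hours at 37 degrees C. Viability was read by CellTiter-Glo luminescence. Media-only wells were set as complete cell-killing and DMSO as no toxicity.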
IL1B secr inh = qHTS for Inhibitors of Inflammasome Signaling: IL-1-beta AlphaLISA Primary Screen; THP-1 LPS/ATP IL-1B secretion, AlphaLISA, 16 h; stronger effect = lower value; activity change, % at 57.5 µM; 360,000 compounds, 4.7% hits; AID 743279, 2014; in the data active = activity change below about -50%; inconclusive = mostly about -30% to -49%; also: % is scaled to controls: 0 for no effect and ±100 for the full control effect
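Secreted IL-1B measured by AlphaLISA bead assay after 16 h compound exposure of THP-1 cells; compounds (final up to 57.5 uM) added 1 h before LPS (250 ng/mL) and ATP (1.25 mM) stimulation; lower signal means less secretion.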
TDP1 inh = qHTS Assay for Inhibitors of Tyrosyl-DNA Phosphodiesterase (TDP1); recombinant TDP1, AlphaScreen DNA substrate cleavage; Potency, µM (doses to about 130 µM), without a hit: at the highest dose activity change, negative = inhibition, most hits filed as inhibitors; 350,000 compounds, 0.28% hits; also: potency is read from the fitted curve at half-maximal effect; % is scaled to controls: 0 for no effect and ±100 for the full control effect; nearly all actives have a fitted effect of over 40% in size
Target sequence (Q9NUW8 whole entry, looked up): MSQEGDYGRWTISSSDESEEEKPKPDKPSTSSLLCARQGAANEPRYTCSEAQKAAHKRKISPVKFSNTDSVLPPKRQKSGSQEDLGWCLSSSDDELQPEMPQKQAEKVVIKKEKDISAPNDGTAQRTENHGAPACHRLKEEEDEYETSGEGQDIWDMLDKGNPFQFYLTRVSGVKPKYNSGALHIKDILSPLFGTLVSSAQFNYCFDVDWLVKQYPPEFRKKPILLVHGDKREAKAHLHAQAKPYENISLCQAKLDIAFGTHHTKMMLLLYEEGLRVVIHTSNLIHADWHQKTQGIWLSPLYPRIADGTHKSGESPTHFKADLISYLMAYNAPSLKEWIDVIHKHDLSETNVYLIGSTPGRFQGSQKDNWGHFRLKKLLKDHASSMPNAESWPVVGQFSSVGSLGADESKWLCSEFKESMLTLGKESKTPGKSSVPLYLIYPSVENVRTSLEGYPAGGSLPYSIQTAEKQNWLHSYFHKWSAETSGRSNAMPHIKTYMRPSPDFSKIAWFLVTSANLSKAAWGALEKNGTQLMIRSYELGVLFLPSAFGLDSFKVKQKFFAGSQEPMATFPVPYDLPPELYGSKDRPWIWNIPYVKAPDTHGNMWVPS
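Recombinant E. coli-expressed Tdp1 (1 nM) preincubated with compound 15 min at RT, then 5'-biotin/3'-phosphotyrosine-FITC DNA substrate (15 nM) added for 5 min. AlphaScreen beads (10 ug/ml) added, 10 min RT; tyrosine-FITC cleavage read as signal loss.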
DT40 TDP1 CPT = qHTS for Inhibitors of human tyrosyl-DNA phosphodiesterase 1 (TDP1): qHTS in cells in presence of CPT; chicken DT40 Tdp1-/-;hTDP1 cells + 20 nM CPT, ATP luminescence, 48 h; Potency, µM (highest dose often 46.2 µM), inactives show at the highest dose activity change, negative = growth inhibition, usual class: inhibitors; 420,000 compounds, 12% hits; AID 686979, 2013; also: potency is read from the fitted curve at half-maximal effect; % is scaled to controls: 0 for no effect and ±100 for the full control effect; nearly all actives have a fitted effect of over 55% in size
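Chicken DT40 Tdp1-/- cells stably complemented with human TDP1 were seeded at 400 cells/well in medium containing 20 nM camptothecin, exposed to pin-transferred compounds, and grown at 37 °C for at least 48 hr. Viability was read as ATP luminescence.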
DT40 TDP1 no CPT = qHTS for Inhibitors of human tyrosyl-DNA phosphodiesterase 1 (TDP1): qHTS in cells in absence of CPT; DT40 Tdp1-/- hTDP1 cells, no CPT, ATP luminescence, 48 h; 420,000 compounds, 15% hits; AID 686978, 2013; Potency, µM (doses to about 46.2 µM), without a hit: top-dose activity change, negative = growth inhibition, actives largely listed as inhibitors; also: potency is read from the fitted curve at half-maximal effect; % is scaled to controls: 0 for no effect and ±100 for the full control effect; nearly all actives have a fitted effect of over 55% in size
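Chicken DT40 Tdp1-/- cells complemented with human TDP1, screened without camptothecin (DMSO vehicle only), 400 cells/well. Compounds pin-transferred, cells incubated at 37 °C for at least 48 hr. Growth read as ATP-dependent luminescence (CellTiter-Glo, 30 min at RT).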
TGFb inhibitor = qHTS for Inhibitors of TGF-b | HepG2 CAGA-GFP TGF-b/SMAD3 reporter, GFP fluorescence, 18 h; TGF-beta stimulated, 500 pg/mL final | Potency, µM (top dose mostly 46.1 µM), for inactives: top-dose activity, negative = inhibition, most hits filed as inhibitors | 410,000 compounds, 1.2% hits | AID 588855, 2011; also: potency is read from the fitted curve at half-maximal effect; % is scaled to controls: 0 for no effect and ±100 for the full control effect; nearly all actives have a fitted effect of over 65% in size
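Inhibition of TGF-beta-driven CAGA-GFP reporter expression in HEPG2 cells is measured by cellular GFP fluorescence after 18 h stimulation with 500 pg/mL recombinant TGF-beta in 1% FBS medium at 37 degrees C.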
Active calls of the source: *; ? = inconclusive; . = no result shown. Unless noted, calls follow the shape of the dose curve; as a rule, active = well fitted curve in the direction sought with a large enough effect; inconclusive = small, poorly fitted or top-dose-only effect, or another doubt; inactive = no such curve, though single readings can be large; an effect the other way counts as inactive or inconclusive.

SMILES	HepG2 viability	IL1B secr inh	TDP1 inh	DT40 TDP1 CPT	DT40 TDP1 no CPT	TGFb inhibitor
CCc1ccc(N/C(=N/c2nc(C)cc(C)n2)NC(C)=O)cc1	-25%	-20	.	?	?	?
O=NN(CC(=O)NNc1ccccc1)CC(=O)NNc1ccccc1	-7%	-4	.	0%	-17%	8%
COc1cc2oc(=O)cc(-c3ccc(-c4cccc(N)c4)cc3)c2c(OC)c1OC	.	.	8%	.	.	.
CCOC(=O)c1[nH]c2c(c1Cc1ccccc1)C(=O)CC(c1ccc(OC)cc1)C2 (configuration not stated)	-5%	.	2%	21µM*	21µM*	?
O=C(Nc1ccc(S(=O)(=O)NC2=NCCCCC2)cc1)c1cccc(OC(F)F)c1	-48%	25	.	?	?	-15%
Cc1ccc(CN2CC(C(=O)N3CC(C)CC(C)C3)CC2=O)cc1 (configuration not stated)	1%	7	.	-2%	-15%	-2%
CC(=O)Nc1cccc(N(C)S(C)(=O)=O)c1	0%	1	7%	-15%	-11%	27%
CCOc1ccc2nc(SC3CC(=O)N(c4ccc(C)cc4)C3=O)sc2c1 (configuration not stated)	-29%	15	-5%	4.6µM*	4.6µM*	3%
c1cc2ccc3ccc(CN4CCOCC4)c4ccc(c1)c2c34	-4%	-77*	-10%	?	?	-8%
O=C(CCc1ccccc1)Nc1cc(S(=O)(=O)N2CCOCC2)ccc1N1CCCC1	-18%	-7	1%	-7%	-1%	1%
CCc1ccccc1NC(=O)Cn1nnc(C(=O)NCc2cccs2)c1N	-10%	28	-1%	3.7µM*	3.3µM*	-2%
Cc1ccc2nc(-c3ccc(NC(=O)CN4C(=O)NC(C)(c5ccc(OC(F)F)cc5)C4=O)cc3)sc2c1 (configuration not stated)	-67%	-5	-3%	15µM*	23µM*	?
Cc1cccc(/C=C/C(=O)c2ccc(NC3=NCCCS3)cc2)c1	-95%	-87*	6%	13µM*	7.3µM*	?
CCOC(=O)N1CCc2[nH]c3ccc(C)cc3c2C1	-18%	?	-6%	15µM*	23µM*	7%
O=C(COC(=O)COc1ccc(Cl)cc1)Nc1ccc2c(c1)OCCO2	4%	14	2%	-19%	15%	3%
Cc1ccc(O)c(C(=O)c2cc(C(=O)NCCc3ccccc3)c(=O)n(CCc3ccccc3)c2)c1	10%	-3	2%	?	16µM*	-6%
Cc1ccc(-c2onc(C)c2C)cc1S(=O)(=O)N1CCCCC1	-28%	.	-5%	?	?	0%
COCc1ccc(C(=O)N2CCCC(C(=O)c3ccc(Cl)cc3C)C2)o1 (configuration not stated)	-10%	26	2%	?	?	0%
COc1cccc(-c2ccc(O)c(CNC(c3ccccc3)c3ccc(Cl)cc3)c2)n1 (configuration not stated)	.	.	.	-6%	-27%	.
O=[N+]([O-])c1ccc(C2=Nn3c(Cn4nnc5ccccc54)nnc3SC2)cc1	-65%	-9	.	21µM*	16µM*	0%
CCN(CCCNC(=O)c1cc2cc3ccc(C)cc3nc2s1)c1ccccc1	-28%	.	5%	?	26µM*	6.3µM*
CCn1c(CNC(=O)C23CC4CC(CC(C4)C2)C3)nnc1SC	-14%	10	0%	6%	1%	-1%
CC(Oc1ccc(Cl)cc1Cl)C(=O)Nc1cccc(O)c1 (configuration not stated)	-2%	-11	5%	-16%	0%	-3%
NC(=O)[C@@H]1CC2(CC(c3cccc(NC(=O)COc4ccc(Cl)cc4)c3)=NO2)CN1C(=O)COc1ccc(Cl)cc1 (some centres not stated)	0%	-55*	7%	?	12µM*	?
COc1ccc(C(=O)CCN2CCN(c3ccc(OC)cc3)CC2)cc1	-109%	-101*	.	2.1µM*	2.1µM*	?
SMILES	HepG2 viability	IL1B secr inh	TDP1 inh	DT40 TDP1 CPT	DT40 TDP1 no CPT	TGFb inhibitor
O=C(COC(=O)C1(c2ccc(Cl)cc2)CCCC1)NCc1ccco1	0%	-6	0%	0%	-25%	14%
Cc1cc(Cl)ccc1OCCCC(=O)N/N=C/c1cccc([N+](=O)[O-])c1	5%	-2	-1%	15µM*	?	-6%
CC12CCC=CC1C(c1ccc3ccccc3c1C=Cc1ccccc1)N(Cc1ccccc1)C2=O (configuration not stated)	8%	.	11%	.	.	11%
COc1cc(/C=N/NC(=S)NC(C)C)ccc1OCC(=O)Nc1c(C)cc(C)cc1C	-19%	28	1%	7.3µM*	7.3µM*	-22%
CC1CCN(S(=O)(=O)c2ccc3c(c2)c(=O)c(C(=O)NCCc2ccccc2)cn3C)CC1	-26%	.	0%	-12%	?	-16%
CCOC(=O)c1ccc(NC(=O)Cn2nnc3ccccc32)cc1	-3%	15	5%	23µM*	10µM*	-8%
c1cncc(CSc2ccc(-c3ccc4c(c3)OCO4)nn2)c1	-17%	-51*	7%	?	16µM*	-26%
CCOC(=O)[C@]12CCC=C1N(Cc1ccc3c(c1)OCO3)C(=O)[C@H](CC(=O)NCC13CC4CC(CC(C4)C1)C3)C2	.	?	.	?	23µM*	.
O=C(Cc1ccc(Cl)cc1)Nc1cccnc1Cl	-15%	-28	.	6%	-4%	1%
N#Cc1cc(C#N)c(N2CCN(c3ccccn3)CC2)nc1N	2%	31	6%	?	22µM*	9%
COc1ccc(N2CCN(CCC(N)=O)CC2)cc1	6%	3	2%	2%	-2%	-9%
N#Cc1ccc(OCc2noc(-c3ccsc3)n2)cc1	-6%	-3	4%	21%	-2%	1%
CCc1noc(C)c1C(=O)Nc1sc(C(=O)N(C)C)c(C)c1C#N	1%	-8	.	-10%	0%	-7%
